These results are taken from PMC5540273 (PLoS ONE, 2017).

Some test systems named below: PLK2; PLK3; PLK4; PRKCD; PRKCE; PRKCH; PRKCI; PRKCQ; PRKD1; PRKD2.
Common to all, as to conditions: concentration: 1 μM, replicates: in singlicate; n = 1
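Also: KINOMEscan kinase panel screen.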

As for `CC(C)(C)c1ccc2nccc(Nc3cccc(O)c3)c2c1` [GW856795], the “%Inh” value in the assay with PLK2 is listed as 0%; with PLK3, 0%; in the assay with PLK4, 7%; in the assay with PRKCD, 0%; in the assay with PRKCE, 22%; in the assay on PRKCH, 0%. For the same molecule, the “%Inh” value in the assay on PRKCI was determined as 0%; in the assay with PRKCQ, 0%; in the assay on PRKD1 it was 9%; in the assay on PRKD2, 6%.
On to `CN(C)Cc1ccc(-c2ccc3c(Nc4ccc(Oc5ccccn5)cc4)ccnc3c2)o1` [GW567148], for which the “%Inh” value in the assay on PLK2 is reported as 0%; in the assay with PLK3, 0%; in the assay on PLK4 it was 37%; in the assay with PRKCD, 0%; in the assay on PRKCE, 0%; in the assay on PRKCH, 7%. For the same molecule, the “%Inh” value in the assay with PRKCI stood at 0%; with PRKCQ it was 0%; in the assay on PRKD1, 0%; in the assay with PRKD2, 4%.
Take `COc1ccc(Nc2nccc(NCCNC(=O)c3cc4ccccc4s3)n2)cc1` [GSK1379896]: the “%Inh” value in the assay on PLK2 amounted to 0%; in the assay with PLK3, 0%; with PLK4 it was 0%; in the assay with PRKCD, 0%; with PRKCE, 2%; with PRKCH, 0%. For the same molecule, the “%Inh” value in the assay on PRKCI stood at 25%; with PRKCQ, 9%; in the assay with PRKD1, 0%; in the assay with PRKD2, 0%.
For `COc1cccc(C2=C(Nc3ccc(Cl)c(C(=O)O)c3)C(=O)NC2=O)c1` [SB-390769], the “%Inh” value with PLK2 turned out to be 100%; with PLK3, 100%; in the assay on PLK4, 1%; with PRKCD it was 0%; in the assay on PRKCE it was 32%; in the assay on PRKCH, 25%. Further, the “%Inh” value in the assay on PRKCI is recorded as 21%; in the assay on PRKCQ, 0%; in the assay with PRKD1 it was 0%; in the assay on PRKD2, 6%.
Regarding `C[C@@H]1CC[C@@H](C(=O)Nc2ccccc2)CN1c1cc(-c2ccc3c(N)n[nH]c3c2)nc(N)n1` [GSK2286062], the “%Inh” value with PLK2 is recorded as 0%; with PLK3, 0%; with PLK4 it was 0%; in the assay on PRKCD, 9%; in the assay with PRKCE, 6%; in the assay with PRKCH, 14%. Moreover, the “%Inh” value in the assay with PRKCI is recorded as 15%; in the assay on PRKCQ, 0%; with PRKD1, 0%; with PRKD2, 23%.
As for `Nc1ncc(-c2ccc3nccc(-c4ccncc4)c3c2)cc1S(=O)(=O)N1CCOCC1` [GSK1627798], the “%Inh” value in the assay on PLK2 is 0%; with PLK3, 0%; with PLK4, 0%; with PRKCD, 0%; in the assay on PRKCE, 9%; with PRKCH it was 18%. Also, the “%Inh” value in the assay with PRKCI came to 9%; in the assay with PRKCQ, 0%; with PRKD1, 0%; in the assay on PRKD2 it was 3%.
For the molecule `CN1CCN(CCCNc2nccc(-c3c(-c4ccc(F)cc4)nn4cc(C(F)(F)F)ccc34)n2)CC1` [GW621581], the “%Inh” value in the assay with PLK2 was found to be 0%; in the assay with PLK3, 0%; with PLK4, 12%; in the assay on PRKCD, 7%; with PRKCE, 0%; with PRKCH, 20%. Moreover, the “%Inh” value is recorded as 19% in the assay with PRKCI, 7% in the assay on PRKCQ, 47% with PRKD1 and 34% in the assay on PRKD2.
For the molecule `CN1CCN(Cc2cccc(-c3ccc4c(Nc5ccc(Oc6ccccc6)cc5)ccnc4c3)c2)CC1` [GW578342], the “%Inh” value is listed as 0% with PLK2; 1% in the assay with PLK3; 0% in the assay on PLK4; 15% in the assay on PRKCD; 6% in the assay with PRKCE; 2% in the assay on PRKCH. For the same molecule, the “%Inh” value is reported as 19% in the assay on PRKCI, 3% with PRKCQ, 0% in the assay with PRKD1 and 18% in the assay on PRKD2.
`c1ccc(-c2n[nH]cc2Nc2ccnc3ccccc23)nc1` [GW694077]: the “%Inh” value in the assay on PLK2 is given as 0%; in the assay on PLK3, 0%; with PLK4, 48%; in the assay on PRKCD, 0%; with PRKCE it was 22%; in the assay on PRKCH, 0%. The “%Inh” value is recorded as 48% in the assay with PRKCI, 0% in the assay with PRKCQ, 91.8% in the assay on PRKD1 and 96.2% in the assay on PRKD2.
As for `CC(=O)Nc1nc2cnc(Nc3cc(NC(=O)c4cccc(C5(C#N)CC5)c4Cl)ccc3C)nc2s1`, the “%Inh” value is 4% in the assay on PLK2; 0% in the assay on PLK3; 0% in the assay with PLK4; 29% with PRKCD; 0% with PRKCE; 0% with PRKCH. For the same molecule, the “%Inh” value was determined as 0% in the assay on PRKCI, 39% in the assay with PRKCQ, 0% in the assay on PRKD1 and 4% with PRKD2.
`CSc1cccc2c(-c3ccncn3)c(-c3ccc(F)cc3)nn12` [GW514786]: the “%Inh” value in the assay with PLK2 is 40%; in the assay on PLK3 it was 0%; with PLK4, 2%; with PRKCD it was 0%; in the assay on PRKCE it was 11%; in the assay on PRKCH it was 6%. For the same molecule, the “%Inh” value in the assay on PRKCI is 5%; in the assay on PRKCQ it was 19%; in the assay on PRKD1 it was 0%; in the assay on PRKD2 it was 2%.
Regarding `Cc1ccc(C(=O)Nc2ccc(Nc3ccnc4cc(-c5nccs5)ccc34)cc2O)cc1.Cl` [GW494702], the “%Inh” value in the assay with PLK2 is on record as 0%; with PLK3 it was 0%; in the assay on PLK4, 98.4%; in the assay on PRKCD, 0%; in the assay on PRKCE, 16%; with PRKCH, 5%. The “%Inh” value worked out at 2% in the assay on PRKCI, 13% with PRKCQ, 0% with PRKD1 and 2% with PRKD2.
On to `Cn1cc(-c2ccc3c(c2)CCN3C(=O)Cc2cccc(F)c2)c2c(N)ncnc21` [GSK2603358], for which the “%Inh” value in the assay on PLK2 was 0%; in the assay on PLK3, 6%; in the assay with PLK4, 0%; in the assay on PRKCD, 0%; with PRKCE, 14%; with PRKCH it was 24%. Further, the “%Inh” value was 30% in the assay with PRKCI, 0% in the assay with PRKCQ, 0% with PRKD1 and 0% in the assay with PRKD2.
Turning to `CCc1ccc(-c2ccc3c(c2)-c2c(cnn2C)S(=O)(=O)N3C)cc1`, the “%Inh” value in the assay with PLK2 is recorded as 4%; with PLK3, 2%; in the assay with PLK4, 14%; with PRKCD it was 0%; in the assay on PRKCE it was 17%; with PRKCH, 0%. Further, the “%Inh” value in the assay on PRKCI is 2%; in the assay on PRKCQ it was 23%; in the assay with PRKD1, 0%; in the assay with PRKD2 it was 14%.
For `Cc1cccc(Nc2nc(N[C@H]3CCNC3)ncc2C(N)=O)c1.Cl` [GSK2197149], the “%Inh” value in the assay on PLK2 was 1%; with PLK3 it was 0%; with PLK4, 0%; with PRKCD, 58%; in the assay with PRKCE it was 86%; in the assay with PRKCH, 41%. Further, the “%Inh” value is recorded as 0% with PRKCI, 41% with PRKCQ, 49% in the assay with PRKD1 and 55% with PRKD2.
On to `O=C(O)C(F)(F)F.O=C(O)C(F)(F)F.O=c1[nH]ccc2nc(N[C@@H]3CCCNC3)nc(Nc3ccc(S(=O)(=O)N4CCOCC4)cc3)c12` [GSK2177277], for which the “%Inh” value was found to be 10% in the assay with PLK2; 0% in the assay with PLK3; 98.7% with PLK4; 99.8% in the assay on PRKCD; 99.9% in the assay on PRKCE; 99% in the assay on PRKCH. Also, the “%Inh” value in the assay with PRKCI stood at 95.3%; in the assay on PRKCQ, 99.2%; in the assay on PRKD1, 94.8%; with PRKD2, 99.1%.
